Measured values taken from PubChem BioAssay (Tox21).
Inconclusive results are not listed. Unmarked numbers belong to inactive results. Activity calls are given as the source filed them. Unless noted, calls follow the shape of the dose curve; as a rule, active = well fitted cell-killing curve with a large enough effect in the repeat runs; inconclusive = weak or mixed curves; inactive = no such curve, though single readings can be large or run the other way.

System: not listed separately
Assay: qHTS assay to identify small molecule agonists of the peroxisome proliferator-activated receptor delta (PPARd) signaling pathway - cell viability counter screen (AID 743211); also: nearly all actives have a fitted effect of over 55% in size
Conditions: PPARd-bla HEK293H viability, CellTiter-Glo luminescence, 17 h; series mostly up to 62.6 µM; activity change, negative = cytotoxicity: at the top concentration
Summary of the method: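 Tox21 library compounds, delivered in DMSO, were incubated 17 h with PPARd-bla HEK293H cells; cytotoxicity was taken from CellTiter-Glo luminescence read 30 min after reagent addition.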
% is scaled to controls: 0 for no effect and ±100 for the full control effect; potency is read from the fitted curve at half-maximal effect.

Compound	Potency	activity change, negative = cytotoxicity
CC1(CN2CCC(n3c(=O)[nH]c4ccccc43)CC2)OCc2ccccc2-n2cccc21 (stereo not drawn)	33.5 µM (active)	–
C[C@@H]1CN(CCCn2c3ccccc3c3ccccc32)C[C@H](C)N1	10.6 µM (active)	–
CC(C)COCC(CN(Cc1ccccc1)c1ccccc1)N1CCCC1 (stereo not drawn)	21.1 µM (active)	–
COC(=O)c1nc(Cl)c(Cl)nc1N	29.8 µM (active)	–
CCOc1cccc(-n2cc(C(=O)N3CCN(c4cc(C(=O)O)c5ccccc5c4)CC3)nc2-c2ccc(C)cc2)c1	37.1 µM (active)	–
CCOC(=O)c1ccccc1C(=C1C=C(Br)C(=O)C(Br)=C1)c1cc(Br)c(O)c(Br)c1	–	-29.1%
C1C[C@@H]2[C@H]3CC[C@H](C3)[C@@H]2C1	–	0.495%
CC1=Nc2ccc3ccccc3c2C1(C)C	–	-3.27%
C[C@@H](O)[C@H]1C(=O)N2C(C(=O)O)=C([C@H]3CCCO3)S[C@H]12	–	2.89%
C=CC(=O)OCC1CC2CC1C1CCC(COC(=O)C=C)C21 (stereo not drawn)	–	-6.06%
O=C1NCCN1CCO	–	-8.15% [at 81.1 µM]
CN1CCCC(n2nc(Cc3ccc(Cl)cc3)c3ccccc3c2=O)CC1 (stereo not drawn)	–	-25.7%
C=Cc1ccc(S(=O)(=O)O)cc1	–	-10.9%
Clc1ccc(Nc2nnc(Cc3ccncc3)c3ccccc23)cc1	–	18.6%
Oc1cccc(O)c1O	–	0.181%
O=C1c2ccccc2C(=O)C1(O)O	–	-13.1% [at 81.1 µM]
O=C(O)CCC(=O)C(=O)O	–	-10.5%
CC(C)=CCC1C(=O)N(c2ccccc2)N(c2ccccc2)C1=O	–	-16.9%
CC(C)C=O	–	2.35% [at 81.1 µM]
CCCCCCCCCCC(=O)O	–	0.763% [at 81.1 µM]

Compound	Potency	activity change, negative = cytotoxicity
O=c1cc(-c2ccccc2)oc2cc(O)cc(O)c12	–	4.38%
CC(=O)OCCN(CCOC(C)=O)c1ccc(N=Nc2ccc([N+](=O)[O-])cc2C#N)cc1	–	-14.9%
N#[N+]c1ccc2c(S(=O)(=O)[O-])cccc2c1O	–	-3.78%
Cc1[nH]cnc1CN1CCc2c(c3ccccc3n2C)C1=O	–	-1.99%
CC(C)c1nc(CN(C)C(=O)N[C@H](C(=O)N[C@@H](Cc2ccccc2)C[C@H](O)[C@H](Cc2ccccc2)NC(=O)OCc2cncs2)C(C)C)cs1	29.8 µM (active)	–
CC1(C)S[C@@H]2[C@H](NC(=O)C(c3ccccc3)S(=O)(=O)O)C(=O)N2[C@H]1C(=O)O (stereo partly drawn)	–	-1.26%
O=C1c2ccccc2C(=O)C1c1ccc(Br)cc1	–	-22.2%
CCCCN1CCCC1C(=O)Nc1c(C)cc(C)cc1C (stereo not drawn)	–	-18.4%
CN1C[C@H](C(=O)N[C@]2(C)O[C@@]3(O)[C@@H]4CCCN4C(=O)[C@H](Cc4ccccc4)N3C2=O)C[C@@H]2c3cccc4[nH]cc(c34)C[C@H]21	23.7 µM (active)	–
CC(C)Nc1cccnc1N1CCN(C(=O)c2cc3cc(NS(C)(=O)=O)ccc3[nH]2)CC1	–	-26.9%
CCCCCC#CC(=O)OC	–	0.599%
Cc1cc(=O)c2c(O)c3c(O)cc(=O)c4c3c3c(cc(O)c1c23)C(C)(C)C=4O	0.291 µM (active)	–
CN1C(=O)N(c2ccccc2Br)Cc2cnc(Nc3ccc4c(c3)OCC(CO)O4)nc21 (stereo not drawn)	1.1 µM (active)	–
O=C(/C=C/c1ccccc1)OCCc1ccccc1	–	7.82%
COc1cc(Nc2c(C#N)cnc3cc(OCCCN4CCN(C)CC4)c(OC)cc23)c(Cl)cc1Cl	26.6 µM (active)	–
Oc1ccc(Cl)c2cccnc12	0.596 µM (active)	–
CC(C)(c1ccccc1)c1ccccc1	–	9.16%
Cc1ccco1	–	2.17%
Cc1cccc(O)c1N	–	3.44% [at 81.1 µM]
Brc1cc2ccccc2c2ccccc12	–	-16.7% [at 81.1 µM]

System: not listed separately
Assay: qHTS assay to identify small molecule antagonists of the peroxisome proliferator-activated receptor delta (PPARd) signaling pathway - cell viability counter screen (AID 743213); also: nearly all actives have a fitted effect of over 50% in size
Conditions: PPARd-bla HEK293H viability, CellTiter-Glo luminescence, 17 h; series mostly up to 62 µM; viability change, negative = cytotoxic: at the top concentration
Summary of the method: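 Viability counter-screen, qHTS format: PPARd-bla HEK293H, L165041 300 nM final, 17 h compound exposure at 37 C, CellTiter-Glo luminescence after 30 min RT.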

Compound	Potency	viability change, negative = cytotoxic
COC(=O)c1nc(Cl)c(Cl)nc1N	29.8 µM (active)	–
CCOC(=O)c1ccccc1C(=C1C=C(Br)C(=O)C(Br)=C1)c1cc(Br)c(O)c(Br)c1	–	-11.9%
Clc1ccc(Nc2nnc(Cc3ccncc3)c3ccccc23)cc1	–	28.8%
O=C1c2ccccc2C(=O)C1(O)O	–	-1.49% [at 80.4 µM]
O=C(O)CCC(=O)C(=O)O	–	3.57%
CC(C)C=O	–	8.77% [at 80.4 µM]
O=c1cc(-c2ccccc2)oc2cc(O)cc(O)c12	–	6.93%
CC(=O)OCCN(CCOC(C)=O)c1ccc(N=Nc2ccc([N+](=O)[O-])cc2C#N)cc1	–	17.1%
N#[N+]c1ccc2c(S(=O)(=O)[O-])cccc2c1O	–	4.58%
Cc1[nH]cnc1CN1CCc2c(c3ccccc3n2C)C1=O	–	9.29%
CC1(C)S[C@@H]2[C@H](NC(=O)C(c3ccccc3)S(=O)(=O)O)C(=O)N2[C@H]1C(=O)O (stereo partly drawn)	–	12.7%
CN1C(=O)N(c2ccccc2Br)Cc2cnc(Nc3ccc4c(c3)OCC(CO)O4)nc21 (stereo not drawn)	11 µM (active)	–
O=C(/C=C/c1ccccc1)OCCc1ccccc1	–	16.8%
Cc1ccco1	–	0.477%

Molecular target: Peroxisome proliferator-activated receptor delta (Homo sapiens) (UniProt Q03181)
Sequence (Q03181 whole entry, looked up): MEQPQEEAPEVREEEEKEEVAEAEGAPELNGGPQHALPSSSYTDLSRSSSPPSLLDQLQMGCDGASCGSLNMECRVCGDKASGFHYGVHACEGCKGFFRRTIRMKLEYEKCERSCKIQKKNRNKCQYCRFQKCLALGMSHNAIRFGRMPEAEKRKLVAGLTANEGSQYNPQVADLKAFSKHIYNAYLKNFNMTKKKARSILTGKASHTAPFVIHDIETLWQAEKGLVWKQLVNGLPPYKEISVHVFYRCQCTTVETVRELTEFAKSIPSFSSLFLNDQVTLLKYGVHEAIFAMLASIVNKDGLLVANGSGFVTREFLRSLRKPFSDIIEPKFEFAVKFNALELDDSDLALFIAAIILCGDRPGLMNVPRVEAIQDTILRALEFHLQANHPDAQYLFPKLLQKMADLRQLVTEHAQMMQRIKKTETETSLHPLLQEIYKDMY
Assay: qHTS assay to identify small molecule antagonists of the peroxisome proliferator-activated receptor delta (PPARd) signaling pathway (AID 743215; active = well fitted inhibition curve with a large enough effect in the signal ratio in the repeat runs, not every such curve was filed as active; the % refers to the signal ratio;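 also: cells stimulated with agonist L165041 at 300 nM final during compound exposure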)
Conditions: HEK293H PPARd-UAS-bla, beta-lactamase FRET ratio, antagonist, 17 h; series mostly up to 62 µM; ratio activity, negative = inhibition: at the top concentration
Summary of the method: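 Antagonist-mode beta-lactamase reporter screen: HEK293H cells with UAS-bla under PPARd control, stimulated by 300 nM L165041 (final) alongside test compound for 17 h at 37 C, then FRET fluorescence after 2 h substrate incubation.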

Compound	ratio activity, negative = inhibition	Potency
CC1(CN2CCC(n3c(=O)[nH]c4ccccc43)CC2)OCc2ccccc2-n2cccc21 (stereo not drawn)	-25.5%	–
C[C@@H]1CN(CCCn2c3ccccc3c3ccccc32)C[C@H](C)N1	–	29.8 µM (active)
CC(C)COCC(CN(Cc1ccccc1)c1ccccc1)N1CCCC1 (stereo not drawn)	-8.1%	–
CCOc1cccc(-n2cc(C(=O)N3CCN(c4cc(C(=O)O)c5ccccc5c4)CC3)nc2-c2ccc(C)cc2)c1	-12.8%	–
C1C[C@@H]2[C@H]3CC[C@H](C3)[C@@H]2C1	2.43%	–
C[C@@H](O)[C@H]1C(=O)N2C(C(=O)O)=C([C@H]3CCCO3)S[C@H]12	-1.44%	–
CN1CCCC(n2nc(Cc3ccc(Cl)cc3)c3ccccc3c2=O)CC1 (stereo not drawn)	-0.0973%	–
C=Cc1ccc(S(=O)(=O)O)cc1	-6.5%	–
Oc1cccc(O)c1O	-7.81%	–
CCCCCCCCCCC(=O)O	-9.63% [at 80.4 µM]	–
CC(C)c1nc(CN(C)C(=O)N[C@H](C(=O)N[C@@H](Cc2ccccc2)C[C@H](O)[C@H](Cc2ccccc2)NC(=O)OCc2cncs2)C(C)C)cs1	0.763%	–
O=C1c2ccccc2C(=O)C1c1ccc(Br)cc1	6.19%	–
CCCCCC#CC(=O)OC	-19.2%	–
Oc1ccc(Cl)c2cccnc12	–	1.06 µM (active)
